AMA1-RON2 inh: AMA1-RON2 (P. falciparum) interaction inhibition; actives 0.2% (n = 360,000); AlphaScreen AMA1-biotinylated RON2 peptide binding; Potency, µM (titrated, usually from 58.2 µM), for the others: at the top dose activity change, negative = inhibition, hits mostly inhibitors;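 note: 0% = vehicle wells and -100% = peptide control; nearly all actives have a fitted effect of over 45% in size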
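AMA1 (3D7) with his tag at 25 nM final met compounds first, then biotinylated RON2 peptide at 25 nM; detection used donor plus acceptor beads, 10 µg/mL apiece, read by AlphaScreen after 30 min at room temperature.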
Sm TGR inh: S. mansoni TGR enzyme inhibition; Potency, µM (highest dose often 114 µM), for inactives: at the highest dose activity change, negative = inhibition, actives largely listed as inhibitors; actives 3% (n = 360,000); Q962Y6; AID 485364; purified TGR, DTNB reduction, TNB absorbance 405 nm; note: % is set by controls: 0 for no effect and ±100 for the full control effect; nearly all actives have a fitted effect of over 60% in size
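TGR 20 nM + NADPH 100 uM (dispensed conc.), cpd preinc 15 min RT; start with NADPH (500 uM addition) then DTNB (15 mM addition). Kinetic TNB absorbance, 405 nm filter. Four-parameter Hill fit across titration.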
Pf growth 48h: P. falciparum growth inhibition at 48 hours (one generation); P. falciparum luciferase growth in erythrocytes, 48 h; AID 504832; actives 5.9% (n = 310,000); Potency, µM (series often up to 28.7 µM), for the others: at the top dose activity change, negative = inhibition, actives largely listed as inhibitors; note: % is set by controls: 0 for no effect and ±100 for the full control effect
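Luminescence readout; reporter = integrated firefly luciferase in P. falciparum. RBC culture at 2% hematocrit, 0.1% parasitemia final, 37 C/5% CO2; decreased signal taken as growth inhibition.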
NS1 function inh: blocks influenza NS1 protein function | Potency, µM (doses to about 46.1 µM), for the others: at the top dose activity, positive = more growth | actives 0.4% (n = 270,000); calls by dose curve; note: actives are rising curves; nearly all actives have a fitted effect of over 50% in size
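In this qHTS, NS1 from influenza A is expressed in budding yeast, where it slows growth. Cells are switched from glucose to 2% galactose medium (pH 6.0, -URA), treated with compound, and growth recovery is read at OD600.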
Pf growth 96h: P. falciparum growth inhibition at 96 hours; P. falciparum luciferase reporter growth, 96 h; Potency, µM (doses to about 28.7 µM), without a hit: at the highest dose activity change, negative = inhibition, usual class: inhibitors; actives 6.9% (n = 320,000); AID 504834; note: % is set by controls: 0 for no effect and ±100 for the full control effect
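Two parasite generations (96 h, 37 C, 5% CO2) of compound exposure in infected erythrocytes (0.05% parasitemia, 2% hematocrit). Luciferase-reporter P. falciparum; decreased luminescence indicates inhibited growth, aimed at apicoplast-acting delayed death.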
Numbers without * were called inactive; i = inactive; u = inconclusive; x = not tested or not shown; [ ] = remark or other dose. Rows were chosen to be rich in hits. Some 11% of all compounds tested hit in one or more screens of this group. Unless noted, calls come from the whole dose curve; as a rule, active = well fitted curve in the direction sought with a large enough effect; inconclusive = small, poorly fitted or top-dose-only effect, or another doubt; inactive = no such curve, though single readings can be large; an effect the other way counts as inactive or inconclusive. Potency is the fitted concentration of half-maximal effect.

SMILES | AMA1-RON2 inh | Sm TGR inh | Pf growth 48h | NS1 function inh | Pf growth 96h
CC(C)(C)n1nc2c(c1NC(=O)c1ccc([N+](=O)[O-])cc1)CS(=O)(=O)C2 | 17% | 28% | 25% | -1% | 8.3µM*
CCOc1ccc2[nH]c3c(N4CCC5(CC4)OCCO5)ncnc3c2c1 | -17% | 6% | u | -5% | 12µM*
CCOc1ccccc1NC(=O)NC(CC)c1c(-n2cccc2)sc2c1CCN(C)C2 (stereo unspecified) | x | -12% | x | x | x
CCOC(=O)C(=NC(C)(C)C)NNc1cc(Cl)ccc1Cl | -2%[2.32 µM] | -18% | u | -43% | 9.3µM*
Cc1ccccc1-c1nc(CS(=O)(=O)CC(=O)NCCCN2CCCC2=O)c(C)o1 | 12% | 20µM* | 27% | -11% | -1%
COc1cc2c(cc1OC)CN(C(=O)CC1CC3CCC1C3)CC2 (stereo unspecified) | 4% | 6% | u | -6% | 2.6µM*
CCCCn1cc(S(=O)(=O)c2ccc(CC)cc2)c(=O)c2cc(F)c(N3CCOCC3)cc21 | x | -8% | x | x | x
CCOC(=O)N1CCN(S(=O)(=O)c2ccc(C)c([N+](=O)[O-])c2)CC1 | 2% | 15% | 7% | 0% | i
Cn1nnc(NC(=S)NC(=O)c2ccc3ccccc3c2)n1 | 117% | x | x | x | x
CC1CN(c2ncnc3c2oc2ccccc23)CC(C)O1 (stereo unspecified) | -9% | 4% | -21% | -43% | u
COCCn1nnnc1C(C(C)C)N(Cc1ccccc1)Cc1cc2cc(OC)ccc2[nH]c1=O (stereo unspecified) | -7% | 0% | 8.3µM* | -7% | 222%[5.75 µM]
CC1(c2cccc(Br)c2)NC(=O)N(CC(=O)Nc2cccnc2Cl)C1=O (stereo unspecified) | -4% | -3% | -3% | 5% | -11%
CC(C)c1ccc(NC(=S)NN2C(C)CCCC2C)cc1 (stereo unspecified) | 95% | -20% | u | x | 6.6µM*
Cc1c(C(=O)Oc2cc(N)n(S(C)(=O)=O)n2)cccc1[N+](=O)[O-] | -3% | 8.9µM* | 2% | x | u
COc1ccc(-c2cc(C(F)(F)F)nc(NC3CCCC3)n2)cc1OC | 9% | -20% | 15µM* | 12% | 13%
Cn1nc(C(=O)Nc2sc3c(c2C#N)CCCC3)ccc1=O | -10% | 5% | 143% | x | 100%
CCOc1ccc(/C=N/Nc2ccccc2)cc1 | -8% | 25µM* | 3%[0.00184 µM] | -7% | 46%
COC(=O)N[C@H](c1ccccc1)[C@@]1(C)C[C@@H]1[C@@H](C)C(=O)Nc1ccc2ccccc2c1 | 9% | x | x | x | x
COc1ccc(S(=O)(=O)NCc2cccnc2)cc1C(=O)Nc1ccccc1 | -11% | 0% | -14% | -11% | 10µM*
Cc1ccc(-c2cc(C(=O)N3CCN(c4ccc(F)cc4)CC3)c3ccccc3n2)o1 | -15% | 45µM* | -2% | -63% | u
Cc1ccc2cc(C#N)c(N3CCCC3)nc2c1C | 80% | 20µM* | -4% | -5% | 112%
Cc1ccccc1-n1c(SCC(=O)c2c(N)n(C)c(=O)n(C)c2=O)nnc1-c1cccnc1 | -14% | -1% | -9% | 3% | -15%
NC(=O)CCC(C(=O)O)N1C(=O)c2ccc(O)cc2C1=O (stereo unspecified) | 15% | -2% | -1% | -3% | 50%
O=C(NNC(=O)c1csc(-c2ccccc2)n1)c1ccccc1 | 113% | x | x | x | x
CCCCC(=O)Nc1nc2ccc3nc(C)sc3c2s1 | 14% | -8% | u | -45% | 10µM*
SMILES | AMA1-RON2 inh | Sm TGR inh | Pf growth 48h | NS1 function inh | Pf growth 96h
COc1ccc(S(=O)(=O)N2CCOCC2)cc1NC(=O)CN(C)Cc1c(F)cccc1Cl | -2% | -1% | 7.4µM* | x | u
C=CCc1c(C)c(C#N)c2nc3ccccc3n2c1NCCN(C)C | 0% | -30% | u | -123% | u
Cc1cc(C(=O)OCC(=O)c2cccc([N+](=O)[O-])c2)c2cccc(C)c2n1 | -3% | 0% | u | -4% | 0.41µM*
COc1ccccc1OCC(=O)Nc1ccc(S(=O)(=O)N2CCCC2)cc1 | -7% | 1% | -20% | -2% | 13%
C=Cc1ccc(Cn2c(C)c(C(=O)NCc3cccc([N+](=O)[O-])c3)sc2=O)cc1 | -19% | x | x | x | x
CC1=C/C(=C(\c2cc(C)c(O)c(Br)c2)c2ccccc2S(=O)(=O)O)C=C(Br)C1=O | u | u | u | -7% | 10µM*
COCCN1C(=O)c2oc3ccc(C)cc3c(=O)c2C12C(=O)N(C)c1ccccc12 (stereo unspecified) | x | -1% | x | x | x
Cc1cc(C)c2nc(N3CCCN(C(=O)c4ccco4)CC3)c(C#N)cc2c1 | 6% | 2µM* | 0% | 6% | u
CCn1c(=O)c2sccc2n2c(CCC(=O)Nc3cc(C)cc(C)c3)nnc12 | x | 3% | x | x | x
CCCCn1c(N)c(N(Cc2ccccc2OC)C(=O)c2ccc([N+](=O)[O-])s2)c(=O)[nH]c1=O | 3% | -33% | 10µM* | x | 9.3µM*
CCOC(=O)C(=Cc1ccc(-n2ccnc2)cc1)C(=O)OCC | -9% | 13µM* | 13µM* | x | u
Cc1ccn2c(CNCc3cnn(C)c3)c(C(=O)N3CCCCCC3)nc2c1 | 15% | -9% | -12% | 0% | 89%
Cc1nnc2c(N3CCN(CCO)CC3)nc3ccccc3n12 | -2% | -22% | -25% | 22% | 13µM*
CN(c1ccc(OCC(=O)N2CCCC2)cc1)S(=O)(=O)c1ccc(Cl)cc1 | 12% | -5% | 10µM* | x | u
Cc1cccc(CNC(=O)C(C)n2nc(C)c3c(C)n(-c4ccccc4)nc3c2=O)c1 (stereo unspecified) | 17% | -22% | u | 8% | 10µM*
Cc1nc2ccccn2c1C(=O)N/N=C/c1ccc([N+](=O)[O-])cc1 | -6% | 1% | 12% | 4% | 11%
CCOC(=O)N1CCN(C(=O)c2cn(CC)c3ccc(S(=O)(=O)N4CCCCC4)cc3c2=O)CC1 | -2% | 1% | -11% | x | 23%
O=c1c(F)cn(C2CCCO2)c(=O)n1Cc1c(Cl)cccc1Cl (stereo unspecified) | 2% | 2% | x | 0% | 13µM*
Nc1nc2ccc(O)cc2s1 | 13% | 5% | 2% | -9% | 10µM*
COc1ccccc1N1CCN(C(=O)c2cccc(S(=O)(=O)N3c4ccccc4CC3C)c2)CC1 (stereo unspecified) | 22%[11.6 µM] | x | x | x | x
Cc1cccc(OCC(=O)NCc2ccc(F)cc2)c1 | 18% | -7% | -11% | 2% | -12%
Cc1cc(C)nc(N(C#N)CCOc2ccc(Cl)cc2)n1 | 25% | -1% | u | -26% | u
COc1ccc2nc(SCC(=O)NCC3CCCO3)c(C#N)cc2c1 (stereo unspecified) | -1% | -8% | 0% | -23% | 2.1µM*
COc1ccc(-c2cc(C(=O)N3CCN(c4ccccc4O)CC3)c3ccccc3n2)cc1OC | -2% | -9% | 2.1µM* | -32% | 2.6µM*
CC(C)OCCCNc1ccc(N2C(=O)CCCC2=O)cc1[N+](=O)[O-] | 1% | 4% | 27% | 7% | -12%
